Compound activity: PubChem BioAssay, Broad Institute
Pf Dd2 growth: inhibitors of Plasmodium falciparum Dd2 growth; P. falciparum Dd2 growth, SYBR Green, 72 h; active compounds read low; activity change, % at 10 µM; actives 2.3% (n = 94,000); AID 1159554; in the data active = activity change below about -80%; inconclusive = no clear call, values can overlap the other calls
T cruzi growth-1: inhibitors of T. cruzi proliferation. T. cruzi beta-gal in NIH3T3, GalScreen luminescence, 90 h. inhibition, % at 8.34 µM. actives 5.9% (n = 77,000);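 active = mean inhibition above about 93%, with at least 55% of replicates each passing it, limit read from the data, passing the limit was not always enough; inconclusive = only one of those two conditions holds; inactive = neither condition holds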
C diff HTS: inhibitors of Clostridium difficile growth; Clostridium difficile clinical isolate growth, OD600, 24 h; active compounds read low; growth activity, negative = inhibition, % at 16 µg/mL (by protocol); actives 0.25% (n = 86,000); AID 1259249;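 active = mean growth activity at or below -80% and every replicate also at or below -80%; inconclusive = mean at or below -80% but some replicate above -80%; inactive = mean growth activity above -80%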;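 note: 0% = DMSO wells and -100% = levofloxacin 16 µg/mL wells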
T cruzi growth-2: inhibitors of T. cruzi proliferation | shares compounds with T cruzi growth-1 | T. cruzi beta-gal in NIH3T3, GalScreen luminescence, 90 h | inhibition, % at 8.35 µM | actives 72% (n = 5,600) | AID 651739;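 active = mean replicate inhibition above about 95% and at least 55% of replicates individually reaching it, limit read from the data; inconclusive = only one of the two criteria is met; inactive = neither criterion is met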
T cruzi growth-3: Trypanosoma cruzi proliferation inhibition | shares compounds with T cruzi growth-1 | T. cruzi beta-gal in NIH3T3, GalScreen luminescence, 90 h | inhibition, % at 2.09 µM | actives 21% (n = 5,600);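 active = mean inhibition above about 95%, with at least 55% of replicates also reaching it, limit read from the data; inconclusive = meets just one of the two conditions; inactive = meets neither condition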;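 note: plate controls were neutral control median for no effect and positive control median for full effect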
3T3 cytotox: kills mouse NIH/3T3 fibroblasts; shares compounds with T cruzi growth-1; NIH/3T3 viability, CellTiter-Glo ATP luminescence, 90 h; actives 14% (n = 5,600); cytotoxicity (signal decrease), % at 8.35 µM; AID 651742;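 active = mean signal decrease across replicates above about 35% based on untreated-well scatter, with enough replicates individually passing, limit read from the data; inconclusive = no rule stated though some were filed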;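 note: 0% = median of neutral control wells and 100% = median of positive control wells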
3T3 cytotox 2: cytotoxicity in mouse NIH/3T3 fibroblasts; shares compounds with T cruzi growth-1; NIH/3T3 viability, CellTiter-Glo ATP luminescence, 90 h; inhibition, % at 24.9 µM; actives 56% (n = 5,600); AID 651744;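 active = mean loss of cell viability signal at or above a set limit, and enough replicates individually reaching it; inconclusive = meets only the mean limit or only the replicate share; inactive = meets neither condition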;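 note: 0% = median of neutral control wells and 100% = median of positive control wells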
The depositor's hits bear a star; ? = inconclusive; · = not tested or not shown. Compounds with a hit are over-represented: about 6.8% of the library has one in this group of screens.

SMILES	Pf Dd2 growth	T cruzi growth-1	C diff HTS	others
COc1ccc2c3c(n(C)c2c1)[C@@H](CO)N(C(=O)C1CCOCC1)CC31CCN(C(=O)Nc2cccc(F)c2)CC1	-73	·	-1
C[C@@H]1CN([C@@H](C)CO)C(=O)Cc2cc(NC(=O)CCCCCC(=O)Nc3ccccc3N)ccc2O[C@@H]1CN(C)S(=O)(=O)c1ccc(Cl)cc1	-63	57	·
C[C@@H]1CCCCO[C@H](CN(C)C(=O)Nc2ccc(C(F)(F)F)cc2)[C@H](C)CN([C@@H](C)CO)C(=O)c2cc(NS(=O)(=O)c3cn(C)cn3)ccc2O1	-24	18	13
COc1ccc2c3c([nH]c2c1)[C@H](CO)N(C(=O)c1ccccc1)CC31CN(C(=O)c2cccc(F)c2)C1	2	·	-7
CCc1csc(N2[C@H](CO)[C@H](c3ccc(-c4ccc(F)cc4)cc3)[C@@H]2C#N)n1	-2	98*	5	T cruzi growth-2=108*;T cruzi growth-3=43;3T3 cytotox=21;3T3 cytotox 2=91*
C[C@@H]1CCCCO[C@@H](CN(C)C(=O)NC2CCCCC2)[C@H](C)CN([C@@H](C)CO)C(=O)c2cc(NS(=O)(=O)c3ccc(Cl)cc3)ccc2O1	-7	93	0
COc1cccc(C(=O)Nc2ccc3c(c2)C(=O)N(C)C[C@@H](OC)[C@@H](C)CN(CCc2ccccc2)[C@H](C)CO3)c1	-30	61	·
COc1ccc2c3c([nH]c2c1)[C@H](CO)N(Cc1cccnc1)CC31CN(C(=O)CN(C)C)C1	7	·	-10
CCS(=O)(=O)N1[C@H](CO)[C@H](c2ccc(-c3cccc(F)c3)cc2)[C@@H]1C#N	71	41	13
C[C@H](CO)N1C[C@H](C)[C@H](CN(C)Cc2ccc(C(F)(F)F)cc2)Oc2ccc(NC(=O)NC3CCCCC3)cc2C1=O	20	105	·
COc1ccccc1NC(=O)N1CCCCN2[C@H](CO)[C@@H](c3ccc(C#Cc4ccccc4)cc3)[C@H]2C1	-73	112*	1	T cruzi growth-2=102*;T cruzi growth-3=102*;3T3 cytotox=119*;3T3 cytotox 2=105*
C/C=C/c1ccc([C@H]2[C@@H](CO)N3CCCCN(S(=O)(=O)c4ccc(OC)cc4)C[C@@H]23)cc1	-15	95*	13	T cruzi growth-2=111*;T cruzi growth-3=69;3T3 cytotox=0;3T3 cytotox 2=55*
C[C@H](CO)N1C[C@H](C)[C@H](CN(C)S(C)(=O)=O)Oc2cc(C3=CCCCC3)ccc2S1(=O)=O	29	88	13
CN(C)CC(=O)N1CCCCN2[C@H](CO)[C@@H](c3ccc(-c4cccnc4)cc3)[C@H]2C1	-66	57	6
N#Cc1cccc(-c2ccc3c(c2)[C@@H]2[C@@H](CCN2C(=O)c2ccncc2)[C@H](CO)N3)c1	-39	62	-1
Cc1ccccc1S(=O)(=O)N1CC(=O)N2[C@H](CO)[C@H](c3ccc(C#Cc4ccccc4)cc3)[C@H]2C1	-41	·	0
COc1cccc(S(=O)(=O)N[C@H]2CC[C@H](CCn3cc(-c4ccccc4OC)nn3)O[C@@H]2CO)c1	-5	?	1	T cruzi growth-2=24;T cruzi growth-3=-6;3T3 cytotox=10;3T3 cytotox 2=32
Cc1ccc(S(=O)(=O)N(C)C[C@@H]2OCCCC[C@H](C)Oc3ccc(NC(=O)Nc4ccc5c(c4)OCO5)cc3C(=O)N([C@H](C)CO)C[C@H]2C)cc1	-75	·	·
Cc1ccc(S(=O)(=O)N(C)C[C@H]2OCCCC[C@@H](C)Oc3ccc(NC(=O)Nc4ccccc4)cc3C(=O)N([C@@H](C)CO)C[C@H]2C)cc1	-74	?	-2	T cruzi growth-2=106*;T cruzi growth-3=103*;3T3 cytotox=-17;3T3 cytotox 2=19
Cc1ccc(-c2ccc([C@@H]3[C@@H](CO)N4CCCCN(S(=O)(=O)c5ccccc5C)C[C@H]34)cc2)cc1	-31	75	20
COc1ccc(-c2ccc3c(c2)[C@@H]2[C@@H](CCN2S(=O)(=O)c2ccccc2F)[C@@H](CO)N3C)cc1	-20	82	-10
COc1ccc(S(=O)(=O)Nc2ccc3c(c2)C(=O)N([C@H](C)CO)C[C@H](C)[C@H](CN(C)C(=O)NC2CCCCC2)O3)cc1	3	-73	·
COc1ccc(NC(=O)Nc2cccc3c2O[C@H](CN(C)Cc2ccc(C(=O)O)cc2)[C@H](C)CN([C@@H](C)CO)C3=O)cc1	15	2	0
Cc1ccc(S(=O)(=O)N(C)C[C@@H]2OCCCC[C@@H](C)Oc3ccc(NC(=O)NC4CCCCC4)cc3C(=O)N([C@H](C)CO)C[C@H]2C)cc1	-81*	99*	18	T cruzi growth-2=109*;T cruzi growth-3=71;3T3 cytotox=-20;3T3 cytotox 2=-19
C[C@@H]1CN([C@@H](C)CO)S(=O)(=O)c2ccc(-c3ccccc3)cc2O[C@@H]1CN(C)S(=O)(=O)c1ccccc1F	-37	119*	0	T cruzi growth-2=102*;T cruzi growth-3=103*;3T3 cytotox=15;3T3 cytotox 2=46*
SMILES	Pf Dd2 growth	T cruzi growth-1	C diff HTS	others
COc1ccc2c3c(n(C)c2c1)[C@@H](CO)N(Cc1ccccc1)CC31CCN(C(=O)C2CC2)CC1	-72	·	1
CO[C@H](CN(C)S(=O)(=O)c1cccc(Cl)c1)[C@H](C)CN([C@H](C)CO)S(=O)(=O)c1ccc(Cl)cc1	-3	?	·	T cruzi growth-2=99*;T cruzi growth-3=20;3T3 cytotox=47*;3T3 cytotox 2=68*
C[C@@H]1CCCCO[C@@H](CN(C)C(=O)c2ccccc2)[C@@H](C)CN([C@@H](C)CO)C(=O)c2cc(NC(=O)Nc3ccc(C(F)(F)F)cc3)ccc2O1	-58	93	7
C=CCN1C(=O)[C@@]2(O[C@@H](CCO)[C@H]([Si](C)(C)c3ccc(OC)cc3)[C@H]2C)c2ccccc21	·	·	-6
C[C@H]1CCCCO[C@@H](CN(C)S(=O)(=O)c2ccc(Cl)cc2)[C@@H](C)CN([C@@H](C)CO)C(=O)c2cc(NC(=O)NC3CCCCC3)ccc2O1	·	87	-2
N#Cc1ccc(-c2ccc([C@H]3[C@H]4CN(S(=O)(=O)c5ccccc5)CCCCN4[C@H]3CO)cc2)cc1	-7	114*	4	T cruzi growth-2=107*;T cruzi growth-3=76;3T3 cytotox=22;3T3 cytotox 2=24
Fc1cccc(CN2C[C@@H]3N[C@H](C2)C3c2ccc(-c3cncnc3)cc2)c1 (stereo partly specified)	-52	·	-1
CO[C@H]1CN(C)C(=O)c2ccc(NC(=O)Nc3ccccc3)cc2OC[C@@H](C)N(C(C)=O)C[C@H]1C	·	15	-4
C[C@@H]1CN([C@@H](C)CO)C(=O)c2cc(C#Cc3ccccc3)cnc2O[C@H]1CN(C)C(=O)CN(C)C	-78	·	-5
C[C@@H]1CN([C@H](C)CO)C(=O)c2cc(C#Cc3cccc(F)c3)cnc2O[C@H]1CN(C)C(=O)C1CCOCC1	-32	63	-4
